Experimental data from PubChem BioAssay (Tox21).
Inconclusive results are not listed. Active and inactive are the calls of the source. Unless noted, calls come from the whole dose curve; as a rule, active = well fitted curve in the direction sought with a large enough effect in the repeat runs; inconclusive = weak or mixed curves; inactive = no such curve, though single readings can be large; an effect the other way counts as inactive or inconclusive.

What was measured:
[1] = qHTS assay to identify small molecule agonists of H2AX (AID 1224845; active = well fitted activation curve with a large enough effect in the signal ratio in the repeat runs, not every such curve was filed as active; the % refers to the signal ratio)
Outline: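 Phospho-H2AX Ser139 measured by HTRF (ex 320 nm; em 665 and 620 nm) after 24 hr antibody incubation. Compounds, 15 concentrations, 0.76% DMSO, were applied to CHO-K1 cells for 3hr at 37C before lysis.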

[2] = qHTS assay to identify small molecule agonists of the hypoxia (HIF-1) signaling pathway (AID 1224846; active = well fitted activation curve with a large enough effect in the signal ratio in the repeat runs, not every such curve was filed as active; the % refers to the signal ratio)
Outline: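 HRE-bla ME-180 cells (beta-lactamase reporter under hypoxia response element) were plated at 2,000 cells/well in medium with 0.5% dialyzed FBS, rested 5 hrs, then given compounds in DMSO for 17 hrs at 37C, 5% CO2. Reporter induction was read with CCF4-AM FRET substrate.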

[3] = qHTS assay to identify small molecule agonists of H2AX - cell viability counter screen (AID 1224847; calls by dose curve;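 note: wild-type CHO-K1 cells; top concentration of the series differs between compounds; nearly all actives have a fitted effect of over 30% in size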)
Outline: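 For this counter screen, overnight-attached CHO-K1 cells received test compounds (15 concentrations, 0.76% DMSO final); 3 hr later at 37C, CellTiter-Glo reagent was added and luminescence recorded after 30 min at room temperature.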

[4] = qHTS RealTime-Glo MT Cell Viability Assay in HepG2 cells - 24 hour (AID 1224867); note: nearly all actives have a fitted effect of over 50% in size
Outline: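 Cells + NanoLuc/prosubstrate dispensed (600 cells/well) → 5 h at 37 C/5% CO2 → compounds in DMSO transferred → 40 h incubation at 37 C, luminescence read at 0, 8, 16, 24, 32, 40 h.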

[5] = qHTS RealTime-Glo MT Cell Viability Assay in HEK293 cells - 32 hour (AID 1224868); note: top concentration of the series differs between compounds; nearly all actives have a fitted effect of over 50% in size
Outline: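 Tox21 10K qHTS, HEK293, 600 cells/well, RealTime-Glo reagent co-dispensed with cells; 5 h preincubation, compound by pintool, 37 C, luminescence at 0–40 h.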

[6] = A CellTox Green Cytotoxicity Assay to monitor cytotoxicity in HEK293 cells - 0 hour (AID 1224869); note: nearly all actives have a fitted effect of over 50% in size
Outline: (§1)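 HEK293 cells premixed with CellTox Green dye were seeded at 600 cells/well and left 5 h at 37 C/5% CO2 before pin transfer of 23 nL compound in DMSO. Fluorescence from dye bound to dead-cell DNA was read during 40 h treatment.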

[7] = qHTS RealTime-Glo MT Cell Viability Assay in HepG2 cells - 40 hour (AID 1224870); note: nearly all actives have a fitted effect of over 50% in size
Outline: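 Real-time viability: cells seeded at 600 per well together with NanoLuc and cell-permeant prosubstrate, compounds added after 5 h incubation. Luminescence tracked at 0, 8, 16, 24, 32 and 40 h of exposure.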

[8] = A CellTox Green Cytotoxicity Assay to monitor cytotoxicity in HEK293 cells - 40 hour (AID 1224871); note: nearly all actives have a fitted effect of over 45% in size
Outline: as §1

Measured: Potency

CCCCC[C@H](O)/C=C/[C@H]1[C@H](O)CC(=O)[C@@H]1C/C=C\CCCC(=O)O
inactive: all assays above

Cc1cc(CCC(=O)OCCOCCOCCOC(=O)CCc2cc(C)c(O)c(C(C)(C)C)c2)cc(C(C)(C)C)c1O
inactive: all assays above

CCCCCCCCCCCCCCCCCC(=O)OCC(CC)CCCC (stereo not given)
inactive: all assays above

C=CCOC(=O)COCCC(C)C
inactive: all assays above

NC(=O)c1ccccc1[N+](=O)[O-]
inactive: all assays above

CC(=O)c1ccc[nH]1
inactive: all assays above

O=S(=O)(O)CO
inactive: all assays above

CCCCCCC(CO)CCCC (stereo not given)
inactive: all assays above

COC(OC)OC
inactive: all assays above

COc1ccc(C)cc1
inactive: all assays above
